Assay results from PubChem BioAssay (NCATS).
Results filed as inconclusive are left out. Active and inactive are the calls of the source. Unless noted, how the calls were made is not given here.

Key:
[1] = qHTS profiling for inhibitors of Plasmodium falciparum (3D7) proliferation (AID 743322);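 further: infected erythrocytes exposed to compound for 72 h before lysis; 100% = DMSO vehicle wells and 0% = 0.29 µM artemisinin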; conditions: P. falciparum 3D7 proliferation; at 28.7 µM (top of the series)
How it was run: (§1)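 Parasite DNA was quantified by SYBR Green I fluorescence (ex 485, em 535 nm) after overnight lysis in saponin/Triton buffer at room temperature. Cultures at 0.3% parasitemia and 2.5% hematocrit were first exposed to compound for 72 h at 37 C; signals were normalised to artemisinin (0.29 uM) and vehicle wells.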

[2] = qHTS profiling for inhibitors of Plasmodium falciparum (DD2) proliferation (AID 743323); conditions: lower = more inhibition; at 28.7 µM (top of the series)
How it was run: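 P. falciparum Dd2-infected erythrocytes (0.3% parasitemia, 2.5% hematocrit) exposed 72 h at 37 C, 5% CO2. Lysis with SYBR Green, overnight at room temperature, fluorescence 485/535 nm; normalized to 0.29 uM artemisinin and DMSO.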

[3] = qHTS profiling of the MIPE4 collection as inhibitors of Plasmodium falciparum (3D7) proliferation (AID 743344);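 further: scaled between DMSO vehicle wells and 0.29 µM artemisinin as full inhibition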; conditions: P. falciparum 3D7 in erythrocytes, SYBR Green DNA fluorescence, 72 h; at 28.5 µM (top of the series) unless noted
How it was run: as §1

[4] = qHTS profiling of the MIPE4 collection as inhibitors of Plasmodium falciparum (DD2) proliferation (AID 743345); conditions: P. falciparum Dd2 in erythrocytes, SYBR Green DNA, 72 h; at 28.5 µM (top of the series) unless noted
How it was run: as §1

[5] = qHTS profiling of the MIPE4 collection as inhibitors of Plasmodium falciparum (DD2) proliferation (Rep 2) (AID 743346); conditions: P. falciparum Dd2 in erythrocytes, SYBR Green DNA, 72 h; at 28.5 µM (top of the series) unless noted
How it was run: as §1

[6] = qHTS profiling of the MIPE4 collection as inhibitors of Plasmodium falciparum (HB3) proliferation (AID 743347);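 further: plate controls were DMSO vehicle wells for no effect and artemisinin wells for full effect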; conditions: P. falciparum HB3 in erythrocytes, SYBR Green DNA, 72 h; at 28.5 µM (top of the series) unless noted
How it was run: as §1

[7] = High-throughput drug toxicity screening in the BPDCN cell line Gen2.2 (AID 1224824); conditions: Gen2.2 BPDCN cells; at 45.8 µM (top of the series) unless noted;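 further: cells exposed to compounds for 48 h before reading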
How it was run: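 Seed 500 exponentially growing Gen2.2 cells/well; add compounds by pin tool; incubate 48 h, 37 °C, 5% CO2; add CellTiter-Glo, 15 min RT; read luminescence. % activity vs DMSO (100%) and bortezomib (0%).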

[8] = High-throughput drug toxicity screening in the BPDCN cell line Cal-1 (AID 1224825); conditions: Cal-1 BPDCN cell viability, qHTS; at 45.8 µM (top of the series) unless noted
How it was run: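 CellTiter-Glo luminescence after 48 h compound exposure; percent activity scaled with DMSO as 100% and bortezomib (9.2 uM final) as 0%. Cal-1 cells seeded at 500/well in RPMI, 10% FBS, no phenol red.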

[9] = qHTS assay for measurement of the activity of small molecule inhibitors on Zika virus induced Caspase-3 activity in human astrocytoma cells (AID 1224859; active means well fitted curve in the direction sought with a large enough effect; an effect the other way counts as inactive or inconclusive;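 further: plate controls were ZIKV-infected untreated cells for no effect and uninfected cells for full effect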)
How it was run: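 A cell-based luminescent caspase-3/7 assay used SNB-19 cells infected with ZIKV (2 FFU/cell) for 6 h following 1 h compound pretreatment.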

[10] = qHTS Assay for Identifying Gametocytocidal Compounds (AID 743244; active means well fitted curve in the direction sought with a large enough effect; an effect the other way counts as inactive or inconclusive; further: potency means the concentration at half of the fitted maximal effect;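 on max response: on the % scale 0 is the no-effect control and ±100 the full control effect; actives lower the fluorescent signal which means gametocytes are killed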); conditions: P. falciparum 3D7 stage III-V gametocytes, alamarBlue, 72 h; max response: stronger effect = lower value
How it was run: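 In this qHTS viability screen, late-stage 3D7 gametocytes are incubated with compound for 72 h, then with alamarBlue for 24 h; reduced resorufin fluorescence marks killing.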

[11] = qHTS profiling for inhibitors of Plasmodium falciparum (HB3) proliferation (AID 743324; active means well fitted curve in the direction sought with a large enough effect; an effect the other way counts as inactive or inconclusive;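 further: 100% = DMSO vehicle wells and 0% = artemisinin-treated control wells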); conditions: Plasmodium falciparum HB3 blood-stage proliferation; at 28.7 µM (top of the series)
How it was run: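 SYBR Green fluorescence (485 ex/535 em) of lysed cultures, incubated overnight at room temperature in the dark, quantifies parasite DNA. Infected erythrocytes at 0.3% parasitemia and 2.5% hematocrit were exposed 72 h; values normalized to DMSO and 0.29 uM artemisinin controls.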

Structure (SMILES) | remaining parasite growth % (stronger effect = lower value) [1] [%] | activity, percent of control [2] [%] | parasite growth, % of DMSO control [3] [%] | parasite growth remaining, % of DMSO control (lower = more inhibition) [4] [%] | parasite growth, % of control (lower = inhibition) [5] [%] | growth, % of control [6] [%] | cell viability, % of control (lower = more cytotoxic) [7] [%] | viability (% of control) [8] [%] | Potency [9] | max response [10] | Potency [10] | remaining proliferation (% of control), lower = more inhibition [11] [%]
CCN(CC)CCCCNc1ncc2cc(-c3cc(OC)cc(OC)c3)c(NC(=O)NC(C)(C)C)nc2n1 | -0.484 | 1.21 | 5.7 | 9.87 | 8 | 5.53 | 4.8 | 1.79 |  |  |  | 
CC1COC2(CCN(c3nc(=O)c4cc(C(F)(F)F)cc([N+](=O)[O-])c4s3)CC2)O1 (stereo not given) |  |  | 20.5 | 70 | 33.5 | 29.9 | 104 | 110 | inactive |  |  | 
OCc1ccc(-c2ccc(-c3ccc(CO)s3)o2)s1 |  |  | 78.4 | 79.5 | 47.9 | 64.5 | 1.11 | 1.47 | inactive |  |  | 
CN[C@H]1CCc2cc(OC)c(OC)c(OC)c2-c2ccc(OC)c(=O)cc21 |  |  | 67.4 | 90.5 | 47.1 | 90.6 | 24.2 | 11.6 | inactive | -7.45% (inactive) |  | 
CCN1CCN(Cc2ccc(-c3cc4c(N[C@H](C)c5ccccc5)ncnc4[nH]3)cc2)CC1 |  | 1.84 | 5.16 | 8.31 | 7.53 | 8.9 | 42.9 | 6.05 | inactive |  | 23.5 µM (active) | 0.0196
